Screening data deposited in PubChem BioAssay by National Center for Advancing Translational Sciences (NCATS).
HT1080NT lethal = kills 2HG-producing HT-1080-NT fibrosarcoma cells. HT-1080-NT fibrosarcoma viability, CellTiter-Glo ATP luminescence, 48 h. Potency, µM (series often up to 46.1 µM), actives largely listed as cytotoxic. hit rate 1.6% among 360,000;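 note: NT is the 2HG producing partner of a matched IDH1 knockdown line; nearly all actives have a fitted effect of over 55% in size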
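Viability of the 2HG-overproducing fibrosarcoma line after 48 hours of compound exposure at 37 degrees C was determined by luminescence with CellTiter-Glo, and concentration-effect curves were then fitted and categorized.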
TGFb inhibitor = inhibitors of TGF-b signaling | Potency, µM (highest dose often 46.1 µM), usual class: inhibitors | HepG2 CAGA-GFP TGF-b/SMAD3 reporter, GFP fluorescence, 18 h; TGF-beta stimulated, 500 pg/mL final | hit rate 1.2% among 410,000; note: nearly all actives have a fitted effect of over 65% in size
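Using HEPG2 CAGA-GFP reporter cells at 1000 cells/well, we pinned test compounds, stimulated with recombinant TGF-beta (500 pg/mL final) and measured total well GFP after 18 h.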
HepG2 viability = kills HepG2 cells in TGF-b inhibitor counter-screen | Potency, µM (series often up to 46.1 µM), actives largely listed as cytotoxic | hit rate 0.76% among 410,000 | HepG2 CAGA-GFP viability, ATP luminescence, 18 h | AID 588856
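CellTiter-Glo luminescence gave cytotoxicity after 18 hours at 37 degrees C. The cells were HepG2 CAGA-GFP in 1% FBS DMEM, stimulated with 500 pg/mL TGF-beta after compound addition. %Activity was normalised to no-cell wells (complete cell-killing) and DMSO (no toxicity), and curves were fitted and classified.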
DT40 TDP1 CPT = growth inhibition of DT40 Tdp1-/-;hTDP1 cells with camptothecin (screen for TDP1 inhibitors); chicken DT40 Tdp1-/-;hTDP1 cells + 20 nM CPT, ATP luminescence, 48 h; AID 686979; hit rate 12% among 420,000; Potency, µM (doses to about 46.2 µM), most hits filed as inhibitors; note: nearly all actives have a fitted effect of over 55% in size
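Chicken DT40 Tdp1-/- cells complemented with human TDP1, 400 cells/well, exposed to compounds plus 20 nM camptothecin for at least 48 h at 37 C; viability read as ATP content by CellTiter-Glo luminescence.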
HT1080 IDH1KD tx = toxicity to HT-1080 IDH1 knockdown cells (counter line). HT-1080 IDH1 knockdown viability, ATP luminescence, 48 h. Potency, µM (series often up to 46.1 µM), most hits filed as cytotoxic. hit rate 2% among 360,000. AID 686971
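IDH1KD HT-1080 cells, 750/well, RPMI + 5% FBS; compound pinned after 2 h settling; 48 h, 37 °C; CellTiter-Glo luminescence; % activity normalised to DMSO and no-cell wells; curves fitted, classed by r2 and efficacy.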
DT40 TDP1 no CPT = qHTS for Inhibitors of human tyrosyl-DNA phosphodiesterase 1 (TDP1): qHTS in cells in absence of CPT; DT40 Tdp1-/- hTDP1 cells, no CPT, ATP luminescence, 48 h; Potency, µM (titrated, usually from 46.2 µM), usual class: inhibitors; hit rate 15% among 420,000; note: nearly all actives have a fitted effect of over 55% in size
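Growth of hTDP1-complemented DT40 Tdp1-knockout cells is measured by ATP luminescence after at least 48 hr compound exposure at 37 °C, with DMSO substituting for the 20 nM CPT used in the parallel screen.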
Large screens that a line does not name were inactive. In the library only some 17% were active in any assay of this set; here they are far more common. Calls come from the whole dose curve; as a rule, active = well fitted curve in the direction sought with a large enough effect; inconclusive = small, poorly fitted or top-dose-only effect, or another doubt; inactive = no such curve, though single readings can be large; an effect the other way counts as inactive or inconclusive.

O=C1CCCC2=C1C1(CCCCC1)N=C(Nc1nc3ccccc3o1)N2	DT40 TDP1 CPT inconclusive, DT40 TDP1 no CPT 13µM
O=C(C[n+]1ccccc1Br)c1ccc(F)cc1	DT40 TDP1 CPT inconclusive, DT40 TDP1 no CPT inconclusive (no result: HT1080NT lethal, HT1080 IDH1KD tx)
CCOc1c(Cl)cc(CNCC(C)C)cc1OC	none
Cc1nc(NC2CCCCC2)c2nnn(Cc3ccccc3Cl)c2n1	DT40 TDP1 CPT inconclusive, DT40 TDP1 no CPT inconclusive
COc1cccc(-c2cc(=O)c3cc(NC(C)=O)ccc3[nH]2)c1	TGFb inhibitor inconclusive, DT40 TDP1 CPT inconclusive, HT1080 IDH1KD tx inconclusive, DT40 TDP1 no CPT 16µM
CC[C@H](C)[C@H](NC(=O)c1ccccc1)C(=O)NC(CC(=O)O)c1ccc(F)cc1 (stereo partly specified)	none
N=c1nc(N)nc2n1NC(c1ccc(F)cc1)=CS2	HT1080NT lethal inconclusive, DT40 TDP1 CPT 18µM, HT1080 IDH1KD tx inconclusive, DT40 TDP1 no CPT 16µM
Cc1ccc(C)c(CC(=O)N2CCCCC2c2cc(C(=O)Nc3cccc(C#N)c3)no2)c1 (stereo unspecified)	HT1080NT lethal inconclusive, DT40 TDP1 CPT 23µM, HT1080 IDH1KD tx inconclusive, DT40 TDP1 no CPT 23µM
COc1ccc(NC(=O)CNC(c2ccccc2)c2ccccc2)cc1	DT40 TDP1 CPT inconclusive, DT40 TDP1 no CPT 26µM
Cc1cccc(N2CCN(C(=O)COc3cccc4c3OC(C)(C)C4)CC2)c1C	DT40 TDP1 CPT inconclusive, DT40 TDP1 no CPT inconclusive
Cn1cccc1-c1nc2ccc(NC(=O)c3ccc([N+](=O)[O-])cc3)cc2[nH]1	DT40 TDP1 no CPT inconclusive
O=C(O)[C@@H]1CSCN1	none (no result: HT1080NT lethal, TGFb inhibitor, HepG2 viability, HT1080 IDH1KD tx)
COc1cccc(/C=N/NC(=O)CSCC(=O)Nc2ccccc2)c1O	HT1080NT lethal 4µM, DT40 TDP1 CPT 4.5µM, HT1080 IDH1KD tx 2µM, DT40 TDP1 no CPT 3.2µM
O=S(=O)(NC1Cc2ccccc2C1)c1ccccc1	none
O=C(c1cc(COc2c(F)cccc2F)on1)N1CCC(c2ccncc2)CC1	HT1080NT lethal inconclusive, DT40 TDP1 CPT 9.2µM, DT40 TDP1 no CPT 9.2µM
COc1ccc(C2CC(C)(c3ccc(OC)cc3)Nc3ccccc3N2)cc1 (stereo unspecified)	HT1080NT lethal inconclusive, TGFb inhibitor inconclusive, DT40 TDP1 CPT inconclusive, HT1080 IDH1KD tx inconclusive, DT40 TDP1 no CPT 14.6µM
O=c1[nH]c2cc3ccccc3cc2nc1-c1nnnn1C1CCCC1	HT1080NT lethal inconclusive, DT40 TDP1 CPT 5.2µM, HT1080 IDH1KD tx 16µM, DT40 TDP1 no CPT 3.7µM (no result: TGFb inhibitor, HepG2 viability)
Cc1cccc(C)c1OCc1nc2c3cnn(-c4ccccc4F)c3ncn2n1	none (no result: HT1080NT lethal, TGFb inhibitor, HT1080 IDH1KD tx)
Cc1ccc2c(c1)-c1cc(C)ccc1C2=O	none
COc1ccc(CCNCC(=O)Nc2ccc(C)c(Br)c2)cc1OC	HT1080NT lethal inconclusive, TGFb inhibitor inconclusive, DT40 TDP1 CPT 9.2µM, HT1080 IDH1KD tx inconclusive, DT40 TDP1 no CPT inconclusive
O=C(CSc1nc(C2CCCCC2)nc2ccccc12)NCc1ccco1	HT1080NT lethal inconclusive, DT40 TDP1 CPT inconclusive, DT40 TDP1 no CPT 21µM
CN(Cc1ccccc1OCCO)CC1CCCN(CCc2ccc(Cl)cc2)C1 (stereo unspecified)	HT1080NT lethal inconclusive, DT40 TDP1 CPT inconclusive, HT1080 IDH1KD tx inconclusive, DT40 TDP1 no CPT inconclusive
CC(=O)Nc1ccc(S(=O)(=O)N(C)CC(=O)N2CCN(C(=O)c3ccco3)CC2)cc1	none
CCOC(=O)C1CCCN(C(=O)c2ccc(OC)cc2)CC1 (stereo unspecified)	HT1080 IDH1KD tx inconclusive
CCOCCCN(C(=O)c1snc(C(N)=O)c1N)C(C(=O)NCCC(C)C)c1ccc(Cl)cc1 (stereo unspecified)	DT40 TDP1 no CPT inconclusive
O=C(N/N=C1/CC2CCC1C2)c1cc2ccccc2cc1O (stereo unspecified)	HT1080NT lethal inconclusive, DT40 TDP1 CPT 23µM, HT1080 IDH1KD tx inconclusive, DT40 TDP1 no CPT 21µM
CCC(=O)N(c1nnc(SCC(=O)c2ccc[nH]2)s1)C1CC1	none
O=C(NCCc1ccc(F)cc1)N[C@@H](Cc1ccccc1)C(=O)O	none
COc1ccc(CCC(=O)Nc2ccc3c(c2)OCO3)cc1OC	none
COc1ccc(C)cc1Nc1n[n+](-c2ccccc2)c(-c2ccc(OC)c(OC)c2OC)s1	HT1080NT lethal inconclusive, TGFb inhibitor inconclusive, DT40 TDP1 CPT 16µM, HT1080 IDH1KD tx inconclusive, DT40 TDP1 no CPT 18µM
Cc1ccc2nc(C(=O)N3CCc4c([nH]c5ccccc45)C3c3ccccn3)cn2c1 (stereo unspecified)	TGFb inhibitor inconclusive, DT40 TDP1 CPT inconclusive, DT40 TDP1 no CPT 21µM
COc1ccc(C(=O)CCc2ccccc2)c(O)c1	HT1080NT lethal inconclusive
